In the supplement of paper PMC11732987, “Enantioselective OTUD7B fragment discovery through chemoproteomics screening and high-throughput optimisation” (Communications Chemistry, 2025):

What was measured:
Experiment in all cases: log2 ratio of Biotin-Ahx-Ub-VS probe labelling (fragment/DMSO); higher = less target engagement (more negative = stronger competition), active = hit call of the paper (q ≤ 0.05, log2 ratio ≤ -1)
Conditions in all cases: compound concentration: 200 uM; treatment time: 3 h
[1] = molecular target: T1, USP42 (UniProt Q9H9J4)
T1 sequence (whole entry): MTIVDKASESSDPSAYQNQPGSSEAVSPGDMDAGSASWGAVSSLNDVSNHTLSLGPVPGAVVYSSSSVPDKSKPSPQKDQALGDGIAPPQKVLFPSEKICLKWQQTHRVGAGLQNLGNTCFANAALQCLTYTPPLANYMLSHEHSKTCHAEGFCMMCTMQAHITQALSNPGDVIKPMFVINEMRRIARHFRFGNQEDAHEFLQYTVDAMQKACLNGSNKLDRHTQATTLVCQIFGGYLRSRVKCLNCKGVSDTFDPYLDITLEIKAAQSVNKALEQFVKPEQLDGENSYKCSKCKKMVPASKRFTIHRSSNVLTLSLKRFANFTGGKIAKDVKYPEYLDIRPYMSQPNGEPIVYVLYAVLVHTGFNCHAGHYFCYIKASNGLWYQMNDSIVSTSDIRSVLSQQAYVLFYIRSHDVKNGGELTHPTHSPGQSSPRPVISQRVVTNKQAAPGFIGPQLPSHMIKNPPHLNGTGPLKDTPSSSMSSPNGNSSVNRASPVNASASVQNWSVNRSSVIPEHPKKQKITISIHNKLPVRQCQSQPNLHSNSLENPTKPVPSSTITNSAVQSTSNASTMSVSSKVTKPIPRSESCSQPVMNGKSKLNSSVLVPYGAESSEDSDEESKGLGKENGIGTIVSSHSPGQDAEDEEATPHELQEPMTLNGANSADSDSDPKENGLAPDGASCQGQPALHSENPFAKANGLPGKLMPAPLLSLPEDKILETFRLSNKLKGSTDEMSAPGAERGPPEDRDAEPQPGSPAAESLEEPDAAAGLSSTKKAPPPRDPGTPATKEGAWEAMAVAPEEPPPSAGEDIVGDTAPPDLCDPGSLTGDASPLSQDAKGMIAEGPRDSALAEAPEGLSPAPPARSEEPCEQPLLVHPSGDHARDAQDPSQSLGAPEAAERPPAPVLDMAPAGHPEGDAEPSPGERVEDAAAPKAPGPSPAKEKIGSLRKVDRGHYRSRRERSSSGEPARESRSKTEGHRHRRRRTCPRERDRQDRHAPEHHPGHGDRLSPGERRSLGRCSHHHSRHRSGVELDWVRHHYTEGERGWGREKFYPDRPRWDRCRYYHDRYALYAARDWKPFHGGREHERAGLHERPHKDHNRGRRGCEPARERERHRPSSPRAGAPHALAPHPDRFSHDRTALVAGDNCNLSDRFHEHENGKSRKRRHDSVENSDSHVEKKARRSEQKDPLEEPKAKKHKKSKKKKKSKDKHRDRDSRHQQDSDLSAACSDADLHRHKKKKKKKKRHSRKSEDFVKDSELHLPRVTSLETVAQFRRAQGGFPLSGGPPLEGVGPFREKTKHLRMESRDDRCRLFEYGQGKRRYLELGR
How it was run: (§1)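 HEK293T lysate, 495 µg per sample in Tris/CHAPS/IGEPAL buffer with protease inhibitors, was treated in triplicate with fragment at 200 µM or vehicle for 3 h and then with Biotin-Ahx-Ub-VS at 0.5 µM final for 1 h. Labelled DUBs were NeutrAvidin-enriched, digested with LysC and trypsin, and run by diaPASEF LC-MS/MS. Spectronaut label-free quantities were global-median-normalised, and values are average log2 fragment/vehicle ratios by unpaired t-test on proteins with ≥2 unique peptides.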

[2] = molecular target: USP46 (UniProt P62068)
How it was run: as §1

[3] = molecular target: T2, USP47 (UniProt Q96K76)
T2 sequence (whole entry): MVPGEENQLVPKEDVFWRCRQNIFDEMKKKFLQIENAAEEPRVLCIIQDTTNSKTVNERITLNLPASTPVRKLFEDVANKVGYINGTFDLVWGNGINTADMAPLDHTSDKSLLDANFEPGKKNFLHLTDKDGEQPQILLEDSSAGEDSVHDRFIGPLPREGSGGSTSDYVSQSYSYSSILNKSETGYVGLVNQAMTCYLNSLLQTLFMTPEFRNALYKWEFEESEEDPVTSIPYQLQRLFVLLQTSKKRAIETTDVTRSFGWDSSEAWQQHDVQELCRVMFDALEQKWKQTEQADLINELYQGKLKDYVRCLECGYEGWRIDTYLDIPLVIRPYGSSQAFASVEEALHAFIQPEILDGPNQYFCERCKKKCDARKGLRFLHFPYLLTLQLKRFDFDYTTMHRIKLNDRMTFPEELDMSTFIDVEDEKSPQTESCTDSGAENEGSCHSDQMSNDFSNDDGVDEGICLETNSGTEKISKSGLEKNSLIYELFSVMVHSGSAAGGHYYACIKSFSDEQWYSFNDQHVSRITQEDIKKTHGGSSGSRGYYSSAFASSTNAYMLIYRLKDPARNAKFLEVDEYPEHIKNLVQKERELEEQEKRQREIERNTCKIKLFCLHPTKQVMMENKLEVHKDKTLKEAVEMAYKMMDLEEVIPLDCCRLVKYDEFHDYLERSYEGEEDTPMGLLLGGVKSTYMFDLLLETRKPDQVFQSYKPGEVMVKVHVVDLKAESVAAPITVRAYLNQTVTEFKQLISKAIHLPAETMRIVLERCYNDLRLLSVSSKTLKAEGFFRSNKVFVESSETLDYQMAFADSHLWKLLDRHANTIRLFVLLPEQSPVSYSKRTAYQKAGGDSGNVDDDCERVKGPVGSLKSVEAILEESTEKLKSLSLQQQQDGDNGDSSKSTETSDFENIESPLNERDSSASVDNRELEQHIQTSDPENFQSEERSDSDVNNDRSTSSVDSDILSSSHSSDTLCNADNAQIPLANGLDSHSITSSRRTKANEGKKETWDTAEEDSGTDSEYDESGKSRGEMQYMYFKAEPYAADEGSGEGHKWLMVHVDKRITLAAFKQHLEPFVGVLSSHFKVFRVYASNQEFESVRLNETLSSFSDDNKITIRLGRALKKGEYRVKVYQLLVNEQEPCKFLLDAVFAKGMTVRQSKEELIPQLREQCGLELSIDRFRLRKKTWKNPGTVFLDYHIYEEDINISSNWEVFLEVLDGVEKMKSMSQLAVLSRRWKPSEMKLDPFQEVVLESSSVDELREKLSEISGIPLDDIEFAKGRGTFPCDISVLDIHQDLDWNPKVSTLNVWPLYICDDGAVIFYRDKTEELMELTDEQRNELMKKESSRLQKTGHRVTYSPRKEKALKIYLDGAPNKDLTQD
How it was run: as §1

[4] = molecular target: T3, USP48 (UniProt Q86UV5)
T3 sequence (whole entry): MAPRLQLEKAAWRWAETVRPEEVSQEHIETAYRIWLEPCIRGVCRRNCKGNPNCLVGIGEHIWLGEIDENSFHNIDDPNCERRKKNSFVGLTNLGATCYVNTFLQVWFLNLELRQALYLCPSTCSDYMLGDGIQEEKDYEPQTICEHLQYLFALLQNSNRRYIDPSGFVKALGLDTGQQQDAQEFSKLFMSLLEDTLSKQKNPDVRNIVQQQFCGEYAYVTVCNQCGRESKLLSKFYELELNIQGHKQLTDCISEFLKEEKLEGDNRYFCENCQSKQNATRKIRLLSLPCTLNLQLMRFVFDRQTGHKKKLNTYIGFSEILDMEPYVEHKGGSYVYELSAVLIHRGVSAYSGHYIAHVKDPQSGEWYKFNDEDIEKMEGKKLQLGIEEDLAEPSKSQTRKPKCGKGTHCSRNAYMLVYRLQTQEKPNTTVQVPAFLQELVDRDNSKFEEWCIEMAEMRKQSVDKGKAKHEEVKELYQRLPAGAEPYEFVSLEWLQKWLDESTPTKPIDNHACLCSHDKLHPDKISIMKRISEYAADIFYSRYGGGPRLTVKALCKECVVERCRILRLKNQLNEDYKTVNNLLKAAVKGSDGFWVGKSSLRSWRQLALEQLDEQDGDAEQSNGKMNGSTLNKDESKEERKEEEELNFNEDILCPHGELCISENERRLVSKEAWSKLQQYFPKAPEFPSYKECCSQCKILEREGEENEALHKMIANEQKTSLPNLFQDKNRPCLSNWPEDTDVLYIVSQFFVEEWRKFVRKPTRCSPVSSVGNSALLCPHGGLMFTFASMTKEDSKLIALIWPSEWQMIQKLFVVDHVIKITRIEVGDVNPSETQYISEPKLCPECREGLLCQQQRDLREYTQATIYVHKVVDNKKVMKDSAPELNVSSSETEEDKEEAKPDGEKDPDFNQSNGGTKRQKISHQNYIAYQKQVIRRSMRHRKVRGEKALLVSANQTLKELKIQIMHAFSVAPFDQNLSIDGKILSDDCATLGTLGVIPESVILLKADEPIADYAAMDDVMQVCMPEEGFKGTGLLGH
How it was run: as §1

[5] = molecular target: T4, USP5 (UniProt P45974)
T4 sequence (whole entry): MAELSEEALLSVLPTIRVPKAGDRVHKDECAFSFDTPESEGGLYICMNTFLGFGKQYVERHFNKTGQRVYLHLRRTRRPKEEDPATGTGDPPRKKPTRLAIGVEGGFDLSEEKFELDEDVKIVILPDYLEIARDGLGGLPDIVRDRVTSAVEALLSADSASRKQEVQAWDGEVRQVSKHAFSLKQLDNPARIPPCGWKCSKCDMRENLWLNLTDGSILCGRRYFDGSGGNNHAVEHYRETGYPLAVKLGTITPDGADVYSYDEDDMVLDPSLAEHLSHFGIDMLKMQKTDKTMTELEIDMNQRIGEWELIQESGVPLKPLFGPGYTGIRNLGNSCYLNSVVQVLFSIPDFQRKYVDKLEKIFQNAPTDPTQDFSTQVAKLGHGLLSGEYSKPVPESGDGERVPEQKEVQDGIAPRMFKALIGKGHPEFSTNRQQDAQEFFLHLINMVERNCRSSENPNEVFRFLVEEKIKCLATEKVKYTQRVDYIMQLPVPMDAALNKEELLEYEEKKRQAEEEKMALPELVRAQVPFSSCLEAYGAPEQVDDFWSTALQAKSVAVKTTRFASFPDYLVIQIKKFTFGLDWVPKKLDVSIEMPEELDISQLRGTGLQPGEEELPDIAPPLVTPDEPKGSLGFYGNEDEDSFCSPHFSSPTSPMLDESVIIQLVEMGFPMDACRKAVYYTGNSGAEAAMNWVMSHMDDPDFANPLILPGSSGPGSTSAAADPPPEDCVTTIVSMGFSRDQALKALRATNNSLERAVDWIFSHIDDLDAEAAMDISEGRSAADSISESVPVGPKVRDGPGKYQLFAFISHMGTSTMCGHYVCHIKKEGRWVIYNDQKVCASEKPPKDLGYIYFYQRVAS
How it was run: as §1

[6] = molecular target: USP54 (UniProt Q70EL1)
How it was run: as §1

[7] = molecular target: USP7 (UniProt Q93009)
How it was run: as §1

[8] = molecular target: T5, USP8 (UniProt P40818)
T5 sequence (whole entry): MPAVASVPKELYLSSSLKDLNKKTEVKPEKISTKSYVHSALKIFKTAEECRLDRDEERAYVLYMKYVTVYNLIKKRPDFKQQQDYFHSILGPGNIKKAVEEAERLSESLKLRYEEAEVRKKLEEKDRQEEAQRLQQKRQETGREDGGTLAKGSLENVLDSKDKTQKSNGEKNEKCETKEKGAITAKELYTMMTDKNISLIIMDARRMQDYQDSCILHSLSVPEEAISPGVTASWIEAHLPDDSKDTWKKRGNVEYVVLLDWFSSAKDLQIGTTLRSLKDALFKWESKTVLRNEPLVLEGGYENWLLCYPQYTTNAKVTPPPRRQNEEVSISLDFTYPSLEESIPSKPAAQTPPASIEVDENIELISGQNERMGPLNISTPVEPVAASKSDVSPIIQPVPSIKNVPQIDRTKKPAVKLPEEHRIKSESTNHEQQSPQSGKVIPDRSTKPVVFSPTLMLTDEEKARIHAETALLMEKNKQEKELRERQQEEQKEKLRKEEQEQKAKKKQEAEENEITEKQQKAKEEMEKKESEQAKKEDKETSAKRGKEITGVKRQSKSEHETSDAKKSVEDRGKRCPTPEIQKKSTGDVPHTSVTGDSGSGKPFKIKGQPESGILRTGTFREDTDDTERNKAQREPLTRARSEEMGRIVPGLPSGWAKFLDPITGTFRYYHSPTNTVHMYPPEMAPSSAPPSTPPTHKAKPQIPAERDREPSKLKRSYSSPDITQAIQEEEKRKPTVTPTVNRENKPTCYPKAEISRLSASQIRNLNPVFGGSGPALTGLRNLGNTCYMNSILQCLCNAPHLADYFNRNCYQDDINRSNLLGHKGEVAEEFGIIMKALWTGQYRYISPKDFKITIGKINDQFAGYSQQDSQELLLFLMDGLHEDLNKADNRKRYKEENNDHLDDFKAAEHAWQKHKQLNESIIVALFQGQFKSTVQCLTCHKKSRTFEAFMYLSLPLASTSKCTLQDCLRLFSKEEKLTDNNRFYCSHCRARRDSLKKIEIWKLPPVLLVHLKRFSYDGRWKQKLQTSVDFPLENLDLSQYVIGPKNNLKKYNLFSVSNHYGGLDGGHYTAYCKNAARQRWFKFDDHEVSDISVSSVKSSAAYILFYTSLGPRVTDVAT
How it was run: as §1

[9] = molecular target: USP9X (UniProt Q93008)
How it was run: as §1

[10] = molecular target: UniProt O00487
How it was run: as §1

Measured: log2 ratio of Biotin-Ahx-Ub-VS probe labelling

USP46, sequence (P62068 whole entry): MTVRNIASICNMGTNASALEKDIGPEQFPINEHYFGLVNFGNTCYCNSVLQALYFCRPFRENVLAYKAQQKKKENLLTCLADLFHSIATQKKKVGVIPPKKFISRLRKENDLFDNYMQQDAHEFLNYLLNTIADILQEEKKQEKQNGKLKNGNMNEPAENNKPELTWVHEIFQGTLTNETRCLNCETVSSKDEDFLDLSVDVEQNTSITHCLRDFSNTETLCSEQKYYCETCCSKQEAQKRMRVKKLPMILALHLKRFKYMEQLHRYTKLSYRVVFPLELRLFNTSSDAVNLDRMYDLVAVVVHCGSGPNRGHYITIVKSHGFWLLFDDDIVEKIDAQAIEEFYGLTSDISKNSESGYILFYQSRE
UniProt O00487, sequence (O00487 whole entry): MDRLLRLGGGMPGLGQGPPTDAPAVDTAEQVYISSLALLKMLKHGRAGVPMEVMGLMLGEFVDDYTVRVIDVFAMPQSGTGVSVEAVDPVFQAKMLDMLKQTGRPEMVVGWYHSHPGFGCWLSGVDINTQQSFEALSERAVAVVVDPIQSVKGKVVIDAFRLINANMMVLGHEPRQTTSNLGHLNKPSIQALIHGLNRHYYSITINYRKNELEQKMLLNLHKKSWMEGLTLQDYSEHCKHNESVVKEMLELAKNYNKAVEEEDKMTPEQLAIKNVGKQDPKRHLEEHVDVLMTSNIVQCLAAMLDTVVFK
USP7, sequence (Q93009 whole entry, looked up): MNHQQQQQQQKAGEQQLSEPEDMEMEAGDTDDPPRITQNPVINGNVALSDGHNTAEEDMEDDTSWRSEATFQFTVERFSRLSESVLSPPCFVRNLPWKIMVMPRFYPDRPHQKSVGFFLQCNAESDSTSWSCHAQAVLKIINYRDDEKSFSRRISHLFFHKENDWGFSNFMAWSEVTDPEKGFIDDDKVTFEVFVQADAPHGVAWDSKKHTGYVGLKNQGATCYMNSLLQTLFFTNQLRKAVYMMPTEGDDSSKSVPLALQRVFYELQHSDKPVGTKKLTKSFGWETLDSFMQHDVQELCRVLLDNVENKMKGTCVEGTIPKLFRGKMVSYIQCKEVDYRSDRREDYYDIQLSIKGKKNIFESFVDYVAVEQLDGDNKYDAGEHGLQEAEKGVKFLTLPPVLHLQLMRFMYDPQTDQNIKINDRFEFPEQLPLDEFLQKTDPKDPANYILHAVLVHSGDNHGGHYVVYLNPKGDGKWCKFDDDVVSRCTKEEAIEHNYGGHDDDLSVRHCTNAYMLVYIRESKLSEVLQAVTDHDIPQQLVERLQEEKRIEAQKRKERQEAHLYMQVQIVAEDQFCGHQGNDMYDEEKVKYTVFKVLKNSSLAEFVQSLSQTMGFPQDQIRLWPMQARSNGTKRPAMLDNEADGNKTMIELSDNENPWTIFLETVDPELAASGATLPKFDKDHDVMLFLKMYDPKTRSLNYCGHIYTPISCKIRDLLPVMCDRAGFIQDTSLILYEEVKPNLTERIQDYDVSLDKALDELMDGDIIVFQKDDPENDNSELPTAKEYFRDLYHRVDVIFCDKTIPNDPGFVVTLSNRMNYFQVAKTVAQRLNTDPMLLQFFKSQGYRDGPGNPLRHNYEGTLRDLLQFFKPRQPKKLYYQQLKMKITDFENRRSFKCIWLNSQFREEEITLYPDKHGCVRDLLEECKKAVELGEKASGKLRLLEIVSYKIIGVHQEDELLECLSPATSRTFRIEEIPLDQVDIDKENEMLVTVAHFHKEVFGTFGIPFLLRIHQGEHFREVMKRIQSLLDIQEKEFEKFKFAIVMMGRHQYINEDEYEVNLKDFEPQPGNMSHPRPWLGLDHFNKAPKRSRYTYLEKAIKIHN
USP9X, sequence (Q93008 whole entry): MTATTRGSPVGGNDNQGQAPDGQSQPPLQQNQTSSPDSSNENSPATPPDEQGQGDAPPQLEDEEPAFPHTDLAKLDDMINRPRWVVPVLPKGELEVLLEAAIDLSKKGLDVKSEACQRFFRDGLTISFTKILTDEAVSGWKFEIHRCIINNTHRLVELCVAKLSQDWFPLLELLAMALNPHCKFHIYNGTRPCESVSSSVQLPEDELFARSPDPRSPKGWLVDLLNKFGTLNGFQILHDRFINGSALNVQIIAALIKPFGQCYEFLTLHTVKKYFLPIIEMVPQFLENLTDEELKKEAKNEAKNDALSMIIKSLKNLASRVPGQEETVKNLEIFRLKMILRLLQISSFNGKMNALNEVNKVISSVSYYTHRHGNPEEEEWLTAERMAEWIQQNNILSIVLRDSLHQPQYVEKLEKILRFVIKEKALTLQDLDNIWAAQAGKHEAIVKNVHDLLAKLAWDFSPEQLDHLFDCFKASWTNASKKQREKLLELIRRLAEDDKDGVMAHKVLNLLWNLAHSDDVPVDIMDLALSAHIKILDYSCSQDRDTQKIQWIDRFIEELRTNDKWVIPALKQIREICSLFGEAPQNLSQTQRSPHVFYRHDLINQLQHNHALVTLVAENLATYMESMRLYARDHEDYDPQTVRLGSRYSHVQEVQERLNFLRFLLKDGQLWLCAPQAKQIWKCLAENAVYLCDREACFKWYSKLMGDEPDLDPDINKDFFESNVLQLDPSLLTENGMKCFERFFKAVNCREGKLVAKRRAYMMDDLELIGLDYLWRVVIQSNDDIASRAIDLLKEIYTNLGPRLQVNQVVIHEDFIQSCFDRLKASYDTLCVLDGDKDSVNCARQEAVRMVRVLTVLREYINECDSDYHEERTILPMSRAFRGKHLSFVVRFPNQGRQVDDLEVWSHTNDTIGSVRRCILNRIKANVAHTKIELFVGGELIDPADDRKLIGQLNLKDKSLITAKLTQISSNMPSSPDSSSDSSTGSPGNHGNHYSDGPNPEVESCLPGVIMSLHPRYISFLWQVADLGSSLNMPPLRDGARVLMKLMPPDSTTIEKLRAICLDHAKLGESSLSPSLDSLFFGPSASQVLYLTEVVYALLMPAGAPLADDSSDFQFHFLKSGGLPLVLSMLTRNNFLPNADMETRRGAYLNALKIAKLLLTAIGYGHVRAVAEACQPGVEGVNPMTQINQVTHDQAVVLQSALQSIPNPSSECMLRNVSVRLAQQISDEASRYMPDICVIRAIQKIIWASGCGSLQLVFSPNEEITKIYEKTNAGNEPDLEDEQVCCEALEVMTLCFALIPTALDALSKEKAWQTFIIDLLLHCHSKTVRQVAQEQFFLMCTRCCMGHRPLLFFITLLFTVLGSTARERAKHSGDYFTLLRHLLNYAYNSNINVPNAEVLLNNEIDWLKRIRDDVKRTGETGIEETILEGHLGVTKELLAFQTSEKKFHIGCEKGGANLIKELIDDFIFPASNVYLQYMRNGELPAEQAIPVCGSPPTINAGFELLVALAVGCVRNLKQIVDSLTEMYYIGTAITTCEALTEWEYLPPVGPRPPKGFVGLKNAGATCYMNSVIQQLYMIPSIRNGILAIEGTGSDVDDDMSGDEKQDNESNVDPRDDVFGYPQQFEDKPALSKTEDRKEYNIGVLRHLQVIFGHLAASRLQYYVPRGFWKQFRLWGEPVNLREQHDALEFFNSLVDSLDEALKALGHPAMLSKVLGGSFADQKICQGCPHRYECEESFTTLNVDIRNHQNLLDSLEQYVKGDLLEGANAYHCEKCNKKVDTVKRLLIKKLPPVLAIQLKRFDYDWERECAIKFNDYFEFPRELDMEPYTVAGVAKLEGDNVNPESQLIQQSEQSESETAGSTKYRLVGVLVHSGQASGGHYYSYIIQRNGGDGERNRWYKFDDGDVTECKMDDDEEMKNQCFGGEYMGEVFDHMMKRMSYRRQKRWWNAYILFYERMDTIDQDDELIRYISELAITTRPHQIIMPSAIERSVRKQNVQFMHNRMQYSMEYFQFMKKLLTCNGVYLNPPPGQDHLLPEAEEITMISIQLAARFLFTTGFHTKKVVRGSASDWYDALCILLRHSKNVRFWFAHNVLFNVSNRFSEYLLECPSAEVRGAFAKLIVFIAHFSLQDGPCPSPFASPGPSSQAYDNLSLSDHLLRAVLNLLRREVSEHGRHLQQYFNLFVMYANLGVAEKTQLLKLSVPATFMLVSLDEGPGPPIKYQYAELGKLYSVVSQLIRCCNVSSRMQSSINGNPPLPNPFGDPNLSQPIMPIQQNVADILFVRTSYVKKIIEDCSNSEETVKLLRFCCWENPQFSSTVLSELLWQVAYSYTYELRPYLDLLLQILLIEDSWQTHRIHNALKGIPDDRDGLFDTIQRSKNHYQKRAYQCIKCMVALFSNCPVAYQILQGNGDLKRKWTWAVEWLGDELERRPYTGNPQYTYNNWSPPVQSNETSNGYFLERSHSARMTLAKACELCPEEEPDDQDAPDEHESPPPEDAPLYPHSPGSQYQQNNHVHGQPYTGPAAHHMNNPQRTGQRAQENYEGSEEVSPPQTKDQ

Cc1ccc(CN(C)C(=O)CCl)o1
inactive: [1] 0.191 | [2] -0.175 | [3] 0.0147 | [4] -0.264 | [5] 0.245 | [6] 0.355 | [7] -0.538 | [8] -0.199 | [9] -0.23 | [10] -0.0611
